Calls of active or inactive are those of the source. No rule for the calls is given here.

The experiment can be described thus: Counterscreen for Identifying a Potential Treatment of Ataxia-Telangiectasia: SAR for Probe. The note with it: cell-free AlphaLISA pKAP1 detection artifact counterscreen; series mostly up to 154 µM. From the text:
NIH Chemical Genomics Center [NCGC] NIH Molecular Libraries Probe Centers Network [MLPCN] MLPCN Grant: MH089030-01 Assay Submitter (PI): Wei Zheng and Yosef Shiloh Ataxia-telangiectasia (A-T) is a devastating and progressive disease for which, there is no cure. Although A-T is a multisystem disease, it is stereotyped characterized by its neurological symptoms such as truncal ataxia, due to cerebellar cortical degeneration of the Purkinje and granule cells. Other symptoms of A-T are telangiectasias (dilated blood vessels), primary immunodeficiency, marked sensitivity to ionizing radiation (IR), chromosomal instability and predisposition to cancer. The underlying genetic cause of A-T is null mutations in the ATM (A-T mutated) gene. ATM is a nuclear serine/threonine kinase that functions as a master regulator of the cellular responses to double strand breaks (DSBs) in the DNA. Upon activation by DSBs, ATM phosphorylates a plethora of downstream targets, including KAP-1 on Ser82452. […] To screen for small molecules that will compensate for the loss of ATM in cells derived from A-T patients, we monitored KAP-1 phosphorylation as a readout for ATM-like activity using an AlphaLISA assay.
qHTS Assay Protocol: 1. […] Readout, EnVision, EnVision plate reader. […] EnVision protocol for 1536-well AlphaScreen read (30ms excitation, 100ms read), about 10 min/plate. […]
For orientation: The purpose of a counterscreen is to sort out artefacts and off-target activity.
On to `CC(=O)c1c(O)c(C)c(O)c(Cc2c(O)c3c(c(C(=O)/C=C/c4ccccc4)c2O)OC(C)(C)C=C3)c1O`, for which the call was inactive.

The values above are taken from PubChem BioAssay AID504369 (National Center for Advancing Translational Sciences (NCATS), 2011).
